In PubChem BioAssay (NCI) one finds growth data, which are given here for 38 compounds.

About 83,000 compounds went through this panel and 20% of them were active in at least one assay; those are over-represented in the sample as a whole.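 Method: cells in 96-well plates; compound added at one concentration; 48 h incubation; percent growth measured; values under 10 scored active.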 Active and inactive are the calls of the source.

This test deals with BT-549 breast. The experiment in a line: NCI-60 one-dose screen, 48 h (100 = growth as untreated, 0 = no growth, -100 = all killed). Particulars: 10 µM unless noted.
As to `O=C1c2cccnc2C(=O)c2nc3cc(N4CCN(C5CC5)CC4)ccc3nc21`, the growth is -93.7% (active).
To `CC1NC(=S)NC(=O)/C1=C/c1cc(=O)oc2c1ccc1ccccc12` (stereo not drawn) belongs 87.7% (inactive).
On to `Clc1ccc2c(c1)c(-c1ccccc1)nc1nncn12`, for which the growth was 99.8% (inactive).
On to `O=C1Nc2ccccc2/C1=N/c1nc(-c2ccc(Cl)cc2)cs1`, for which the growth is 63.8% (inactive).
Consider `CCCCCCNC(=O)Oc1ccc(/C(=C(/CC)Cc2ccccc2)c2ccc(OCCN(CC)CC)cc2)cc1`, for which the growth is 95.2% (inactive).
The figure for `Clc1ccc(N2N=C(c3cccc(Nc4ccncc4)c3)CC2c2ccc(Br)cc2)cc1` (stereo not drawn) is 116% (inactive).
To `Cc1ccc(C2CC(c3cccc(Nc4ccncc4)c3)=NN2c2ccccc2)cc1` (stereo not drawn) belongs 81.2% (inactive); to `CSc1nnc2c(=O)n(C)c(=O)n(C)c2n1`, 96.4% (inactive); to `O=S(=O)(NCCCNc1nccc(-c2c(-c3cccc(O)c3)nc3occn23)n1)c1ccc(F)cc1`, 87.4% (inactive).
As to `O=C1Nc2c(ccc(Cl)c2Cl)/C1=C/c1ccc([N+](=O)[O-])cc1`, the growth is 87.4% (inactive).
With `Cc1cccc(Oc2ccc(Nc3ncnc4ccc(NC(=O)CN(C)C)cc34)cc2Cl)c1`, the growth was 72.9% (inactive).
The figure for `CC(=O)c1cc2c(N)c(C(=O)Nc3cncc4ccccc34)sc2nc1C` is 105% (inactive); for `COc1ccc(-c2nc(N/N=C/c3c[nH]c4ccccc34)nc(N3CCOCC3)c2C#N)cc1` it is 97% (inactive); for `Cc1ccc(S(=O)(=O)Nc2ccc(Cl)cc2)cc1` it is 106% (inactive).
As for `C=C1C(=O)O[C@H]2[C@H]1CC/C(COC(=O)CCCCCC(=O)OC/C1=C/CC[C@@]3(C)O[C@H]3[C@H]3OC(=O)C(=C)[C@@H]3CC1)=C\CC[C@@]1(C)O[C@@H]21`, the growth is 35.7% (inactive).
The figure for `CCCCCN1C=C/C(=C\C(=O)N(C)c2ccc(Br)cc2)c2ccccc21` is 108% (inactive); for `C/C(=C(/c1ccccc1)c1ccc(OCC(O)CNCCN2CCOCC2)cc1)c1ccccc1` (stereo not drawn) it is 105% (inactive); for `Cn1c(COC(=O)NCCN2CCOCC2)nc2c(N3CCOCC3)nc(-c3ccccc3)nc21` it is -66.4% (active).
As for `COc1cc(CCNc2nc3cc(N)cc(N)c3nc2-c2ccccc2)cc(OC)c1`, the growth is 19.1% (inactive).
The figure for `O=C(Nc1nc(-c2ccccc2Cl)cs1)c1cc(-c2ccccc2)nc2ccc(Cl)cc12` is 11.8% (inactive); for `O=C1OC(=O)C2C1CC=CC2c1ccccc1` (stereo not drawn) it is 93.1% (inactive).
As to `CCCCCCCCCCCC(=O)C(CCCCCCCCCC)C(=O)Nc1ccccc1` (stereo not drawn), the growth was 114% (inactive).
On to `COc1ccc(/C(=C\c2ccccc2)C(=O)O)cc1OC`, for which the growth was 102% (inactive).
Consider `C=C1C(=O)O[C@H]2[C@H]1CC/C(COC(=O)/C=C/c1c[nH]c3ccccc13)=C\CC[C@@]1(C)O[C@@H]21`, for which the growth is -69.6% (active).
The figure for `CC1=CC[C@@H]2CC[C@]3(C)[C@H](CC[C@@H]4[C@@]5(C)CCCNC(C)(C)[C@@H]5CC[C@]43C)[C@H]2[C@@H]1C` is 97.1% (inactive); for `N#CC1=C(N)Oc2c(ccc3ccccc23)C1c1ccc([N+](=O)[O-])cc1` (stereo not drawn) it is 83.1% (inactive); for `CN(C)C(=O)OCc1nc2c(N3CCOCC3)nc(-c3ccccc3)nc2n1C` it is -31.1% (active).
Turning to `C=C(C)[C@@H]1CC[C@]2(C(=O)NCCCN(CCC#N)CCC#N)CC[C@]3(C)[C@H](CC[C@@H]4[C@@]5(C)CCC(=O)C(C)(C)[C@@H]5CC[C@]43C)[C@@H]12`, the growth is 95.5% (inactive).
To `COc1ccc(-c2cnnc3c(-c4cccc(C(F)(F)F)c4)cnn23)cc1` belongs -34.9% (active).
For `CN1CCN(C(=O)[C@]2(C)CC[C@]3(C)CC[C@]4(C)C(=CC(=O)[C@@H]5[C@@]6(C)CCC(=O)NC(C)(C)[C@@H]6CC[C@]54C)[C@@H]3C2)CC1`, the growth is 87.2% (inactive).
Consider `Cc1ccc2[nH]c(=S)n(-c3ccc(S(=O)(=O)Nc4ccc(Cl)nn4)cc3)c(=O)c2c1`, for which the growth is 83.3% (inactive).
With `COc1cc(OC)c(/C=C/C(=O)c2ccc(Nc3ncnc4ccccc34)cc2)c(OC)c1`, the growth was -29.3% (active).
To `O=C(/C=C/c1ccc[nH]1)c1ccc(-n2ccc(C(F)(F)F)n2)cc1` belongs -45.3% (active); to `COc1cc2nc(-c3ccc(C#N)cc3)[nH]c(=O)c2cc1OC`, 293% (inactive); to `O=c1[nH]nc(-c2ccc(Br)cc2)cc1Cc1ccc(O)cc1`, 95.8% (inactive).
For `Clc1ccc(C2CC(c3cccc(Nc4ccncc4)c3)=NN2c2ccccc2)cc1` (stereo not drawn), the growth is -75.9% (active).
The figure for `C=C(C)[C@@H]1CC[C@]2(CO)CC[C@]3(C)[C@H](CC[C@@H]4[C@@]5(C)CCCNC(C)(C)[C@@H]5CC[C@]43C)[C@@H]12` is 77.1% (inactive); for `c1ccc(C2CC(c3cccc(Nc4ccncc4)c3)=NN2c2ccccc2)cc1` (stereo not drawn) it is 92.7% (inactive).
